These results are taken from PubChem BioAssay (EPA / NIEHS).

Activity calls are given as the source filed them. Rule for the calls: active = hit-call score of the fitted dose curve at least 0.9, where 1 is the maximum; inactive = score below 0.9.

This assay in a line: CCTE_Shafer_MEA_acute_firing_rate_mean: CCTE's Neural Acute Assay for Mean Firing Rate, Shafer Lab (AID 2284009). The procedure: CCTE_Shafer_MEA_acute assay is conducted using Axion Biosystems 48 well microelectrode array (MEA) plates and Maestro recording system. Each well of the MEA plate contains a grid of 16 microelectrodes embedded in the culture surface. Electrically active cells, such as neurons, can be cultured over the electrodes, and electrical activity in these cells can be recorded extracellularly. The spontaneous firing of neurons is captured from each electrode on a microsecond timescale providing both temporally and spatially precise data. […] The CCTE_Shafer_MEA_acute assay uses primary cultures of rat cortical neurons. As these cultures mature over time, neural networks develop functional activity and form cohesive networks in which electrical activity can be highly coordinated. Baseline 40-minute recordings are made on days post-plating 13 or 15, followed by a secondary 40-minute recording after chemical exposure.CCTE_Shafer_MEA_acute_firing_rate_mean is a component of the CCTE_Shafer_MEA_acute assay. It measures the frequency number of spikes (action potential firings) as the total number of spikes divided by the length of the recording in a microelectrode array (MEA) using Axion Biosystems Maestro 768 channel amplifier with the AxIS adaptive spike detector. The firing rate is divided by the number of electrodes to report a well-mean value. The recordings before and after chemical treatment are used to calculate a percent change in the mean firing rate in each well.Data from the assay component CCTE_Shafer_MEA_acute_firing_rate_mean was analyzed into 1 assay endpoint. This assay endpoint, CCTE_Shafer_MEA_acute_firing_rate_mean, was analyzed in the negative analysis fitting direction relative to DMSO as the negative control and baseline of activity. Using a type of functional reporter, gain or loss-of-signal activity can be used to understand electrical activity.
Spontaneous activity in the cortical cultures was recorded using an Axion Biosystems Maestro 768 channel amplifier and Axion Integrated Studios (AxIS) v1.8 (or later) software. The amplifier recorded from all channels simultaneously (gain = 1200 x; sampling rate = 12.5 kHz/channel): raw signals were filtered with a Butterworth band-pass filter (300-5000 Hz), which filters out slower local field potentials leaving only fast potentials, i.e., "spikes", arising from extracellular currents associated with action potentials (Pine 2006; Wheeler and Nam 2011). On-line spike detection of filtered signals was conducted with the AxIS adaptive spike detector, using a threshold of 8x the root mean squared (rms) noise on each channel. Any electrodes with rms noise levels greater than 5 uV were grounded (e.g., no data were recorded). Once grounded, an electrode was grounded for the duration of the experiment. All recordings were conducted at 37 C. Wells were deemed usable if on the day of the exposure >/= 10 electrodes were active (defined as >/= 5 spikes/min). On DIV 13 or 15, a minimum of three wells from one cortical culture preparation were treated with each compound (0.03-40 uM). Prior to recording baseline activity, each mwMEA plate was placed in the Maestro at 37 C and allowed to sit for 20 min while firing rates stabilized. Baseline activity (40 min) was recorded before the addition of each compound. An additional 40 min of spontaneous activity was recorded in the presence of each compound. Changes in network parameters relative to baseline were assessed following compound treatment.
For the compound `CN(C)C(=O)C(CCN1CCC(O)(c2ccc(Cl)cc2)CC1)(c1ccccc1)c1ccccc1`, the AC50 (as a rule, the midpoint of the concentration-response curve, whichever way the signal moves) was 291 nM (active). Take `NC(N)=Nc1nc(CSCCC(N)=NS(N)(=O)=O)cs1`: the call was inactive. For the compound `CC1(C)S[C@@H]2[C@H](NC(=O)[C@H](N)c3ccccc3)C(=O)N2[C@H]1C(=O)O`, the outcome was inactive. Turning to `COc1cc(CNC(=O)CCCC/C=C/C(C)C)ccc1O`, the compound was called inactive. With `COc1ccccc1Oc1c(NS(=O)(=O)c2ccc(C(C)(C)C)cc2)nc(-c2ncccn2)nc1OCCO`, the call was inactive. Regarding `CC(C)C1OCCN1CCOC(=O)NCCCCCCNC(=O)OCCN1CCOC1C(C)C` (stereo unspecified), the AC50 was 16.3 nM (active). Regarding `O=[N+]([O-])c1cc(S(=O)(=O)Nc2ccccc2)ccc1Nc1ccccc1`, the half-maximal activity concentration (AC50) was 2980 nM (active). Turning to `Cc1c(C(N)=O)cc([N+](=O)[O-])cc1[N+](=O)[O-]`, the AC50 was 3.2 nM (active). Consider `CN(C)Cc1cc(C(C)(C)C)c(O)c(C(C)(C)C)c1`, for which the AC50 was 2980 nM (active).

In the case of `CCC[Si](OC(C)=O)(OC(C)=O)OC(C)=O`, the AC50 is 72.1 nM (active). Consider `C1CN(CCOCCN2CCOCC2)CCO1`, for which the compound was classed as inactive. Consider `CC1(C)S[C@@H]2[C@H](NC(=O)[C@H](N)c3ccc(O)cc3)C(=O)N2[C@H]1C(=O)O`, for which the compound was classed as inactive. Take `CNCCC(Oc1ccc(C(F)(F)F)cc1)c1ccccc1` (stereo unspecified): the AC50 was 877 nM (active). For the compound `CN(C)CCC(c1ccc(Cl)cc1)c1ccccn1` (stereo unspecified), the compound was classed as inactive. Consider `CC[N+](CC)(CC(=O)Nc1c(C)cccc1C)Cc1ccccc1` (tested in a mixture with another compound), for which the concentration at half-maximal activity (AC50) was 694 nM (active). `COc1ccc(C(=O)c2ccccc2O)c(O)c1`: the half-maximal activity concentration (AC50) is 5.33 nM (active).
